Experimental data published in PubChem BioAssay (NCATS).
“And” between values parts separate entries of the source, which are not always exact repeats. Equal entries are not always repeated. Inconclusive results are not listed. The source made the active and inactive calls. Unless noted, calls follow the shape of the dose curve; as a rule, active = well fitted curve in the direction sought with a large enough effect; inconclusive = small, poorly fitted or top-dose-only effect, or another doubt; inactive = no such curve, though single readings can be large; an effect the other way counts as inactive or inconclusive. Starred links: 1 amine or outer side, 2 acyl side, 3 side chain; linkers in the order of their positions; H or OH if unused. Positions of bridges follow the written chain, without caps; N, C: chain ends. Non-standard residues stand in square brackets, D forms with d. Residues, ends and D or L forms follow the SMILES beside them. Chains are numbered I, II in the order given. Actinocin(9to1) = Cc1c2oc3c(C)ccc(C(=O)[*:1])c3nc-2c(C(=O)[*:2])c(N)c1=O; NMeV = CN[CH](C(=O)O)C(C)C; Sar = CNCC(=O)O

Key:
[1] = Primary qHTS for inhibitors of nuclear receptor binding SET domain protein 2 (NSD2) in an isogenic RCH-ACV NSD2 p.E1099K mutant (9B) (AID 1645876); also: nearly all actives have a fitted effect of over 70% in size
[2] = Primary qHTS for inhibitors of nuclear receptor binding SET domain protein 2 (NSD2) in an RCH-ACV wild type WT cells (2C) (AID 1645877); also: nearly all actives have a fitted effect of over 70% in size
[3] = biological target: N-terminal Xaa-Pro-Lys N-methyltransferase 1 (Homo sapiens) (UniProt Q9BV86); experiment: Confirmatory qHTS for Inhibitors of N-terminal methyltransferase 1 (NTMT1): MTaseGlo Assay (AID 1645874); conditions: NTMT1 enzyme, MTase-Glo SAH luminescence; also: nearly all actives have a fitted effect of over 65% in size
Sequence of N-terminal Xaa-Pro-Lys N-methyltransferase 1 (Homo sapiens) (Q9BV86 whole entry, looked up): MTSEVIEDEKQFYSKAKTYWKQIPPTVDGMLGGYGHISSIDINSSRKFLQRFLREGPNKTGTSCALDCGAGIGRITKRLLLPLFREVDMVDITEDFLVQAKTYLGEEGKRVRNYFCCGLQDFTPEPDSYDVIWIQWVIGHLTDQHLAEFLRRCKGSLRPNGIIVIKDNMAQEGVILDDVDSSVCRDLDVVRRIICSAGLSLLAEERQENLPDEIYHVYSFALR
Outline: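 Room-temperature NTMT1 reaction, 30 min, with 100 uM SAM and 1 uM SPKRIA substrate; enzyme 125 nM. Read-out: MTase-Glo luminescence, normalized to no-enzyme and DMSO controls.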

[4] = biological target: Catechol O-methyltransferase (Homo sapiens) (UniProt P21964); experiment: Confirmatory Screen for Target Class Profiling of Small Molecule Inhibitors of Methyltransferases (AID 1745852; calls by dose curve); conditions: MTase-Glo luminescence, SAH detection, recombinant enzyme; measured here: COMT max response; stronger effect = lower value
Sequence of Catechol O-methyltransferase (Homo sapiens) (P21964 whole entry, looked up): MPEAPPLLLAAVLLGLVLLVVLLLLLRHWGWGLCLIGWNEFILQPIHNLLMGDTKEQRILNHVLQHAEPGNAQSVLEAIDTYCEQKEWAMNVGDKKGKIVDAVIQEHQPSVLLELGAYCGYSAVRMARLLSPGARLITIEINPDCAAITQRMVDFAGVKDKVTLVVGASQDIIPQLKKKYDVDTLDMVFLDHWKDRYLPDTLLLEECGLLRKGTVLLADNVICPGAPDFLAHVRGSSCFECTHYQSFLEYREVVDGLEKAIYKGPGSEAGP

[5] = biological target: Guanidinoacetate N-methyltransferase (Homo sapiens) (UniProt Q14353); experiment: as above; conditions: activity change, negative = inhibition: at 57.3 µM (top of the series)
[6] = biological target: Nicotinamide N-methyltransferase (Homo sapiens) (UniProt P40261); experiment: as above; conditions: MTase-Glo luminescence, SAH detection, recombinant enzyme; measured here: NNMT max response; stronger effect = lower value
Sequence of Nicotinamide N-methyltransferase (Homo sapiens) (P40261 whole entry, looked up): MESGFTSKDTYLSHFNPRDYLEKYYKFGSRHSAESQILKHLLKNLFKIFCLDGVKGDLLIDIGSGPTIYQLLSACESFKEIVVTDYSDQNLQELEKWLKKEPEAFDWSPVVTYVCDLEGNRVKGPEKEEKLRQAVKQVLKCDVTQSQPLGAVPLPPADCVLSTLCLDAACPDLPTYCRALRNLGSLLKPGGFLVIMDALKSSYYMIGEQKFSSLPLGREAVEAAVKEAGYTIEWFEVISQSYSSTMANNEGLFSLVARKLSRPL

[7] = biological target: Phenylethanolamine N-methyltransferase (Homo sapiens) (UniProt P11086); experiment: as above; conditions: MTase-Glo luminescence, SAH detection, recombinant enzyme; measured here: PNMT max response; stronger effect = lower value
Sequence of Phenylethanolamine N-methyltransferase (Homo sapiens) (P11086 whole entry, looked up): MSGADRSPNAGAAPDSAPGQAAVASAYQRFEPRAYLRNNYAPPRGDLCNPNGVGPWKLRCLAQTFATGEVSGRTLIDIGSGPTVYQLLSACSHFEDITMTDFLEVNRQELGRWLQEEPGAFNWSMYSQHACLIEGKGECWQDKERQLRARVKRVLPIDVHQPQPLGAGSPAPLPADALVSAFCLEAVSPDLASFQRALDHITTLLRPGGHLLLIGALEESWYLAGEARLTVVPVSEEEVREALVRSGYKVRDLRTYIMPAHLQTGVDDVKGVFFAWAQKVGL
Potency is read from the fitted curve at half-maximal effect.

What does the source list for N=c1ccn2c(n1)O[C@H]1[C@@H](O)[C@@H](CO)O[C@H]12?
Potency [1]: 0.0209 µM (active); Potency [2]: 0.0235 µM (active)

Which Potency [1] does the source give for C[C@H](NC(=O)Cc1cc(F)cc(F)c1)C(=O)N[C@H](C(=O)OC(C)(C)C)c1ccccc1 here?
Its Potency is “inactive”.

What about the Potency [2] of the same molecule?
Its Potency is “inactive”.

Which results are given for CC(Oc1ccc(O)cc1)(P(=O)(O)O)P(=O)(O)O?
Potency [1]: inactive; Potency [2]: inactive

Which Potency [1] does the source give for CCCCC(=O)O[C@]1(C(=O)CO)[C@@H](C)C[C@H]2[C@@H]3CCC4=CC(=O)C=C[C@]4(C)[C@@]3(F)[C@@H](O)C[C@@]21C here?
Its Potency is “inactive”.

And the Potency [2]?
The Potency was 8.4 nM (active) and 33.2 nM (active).

With CC(C)c1cnn2c(NCc3ccccc3)cc(NCCCCCCN)nc12 as the molecule, how does the Potency [1] read?
Its Potency is 20.9 µM (active).

What about the Potency [2] of the same molecule?
Its Potency is 20.9 µM (active).

With Cc1coc2c1C(=O)C(=O)c1c-2ccc2c(C)cccc12 as the molecule, how does the Potency [1] read?
Its Potency is “inactive”.

What about the Potency [2] of the same molecule?
The Potency was “inactive”.

Which Potency [1] does the source give for O=C1NCCc2[nH]c(-c3ccncc3)cc21 here?
Its Potency is 2.35 µM (active).

What about the Potency [2] of the same molecule?
Its Potency is 1.32 µM (active).

Which results are given for CCCc1nc(C(C)(C)O)c(C(=O)O)n1Cc1ccc(-c2ccccc2-c2nn[nH]n2)cc1?
Potency [1]: inactive; Potency [2]: inactive

Which Potency [1] does the source give for COc1ccc(C=Cc2cc(OC)c(OC)c(OC)c2)cc1NC(=O)[C@H](N)CO here?
The Potency was 0.118 µM (active).

What about the Potency [2] of the same molecule?
Its Potency is 0.118 µM (active).

What does the source list for COc1cc(C)c(Sc2cnc(NC(=O)c3ccc(CNC(C)C(C)(C)C)cc3)s2)cc1C(=O)N1CCN(C(C)=O)CC1 (stereo unspecified)?
Potency [1]: 7.42 µM (active); Potency [2]: 4.68 µM (active)

For C=Cc1c(C)c2cc3nc(cc4[nH]c(cc5nc(cc1[nH]2)C(C)=C5CCC(=O)O)c(CCC(=O)OC)c4C)[C@@]1(C)C3=CC=C(C(=O)OC)[C@H]1C(=O)OC, which Potency [1] is on record?
Its Potency is “inactive”.

What does the source list for COc1cc(CCc2cc(NC(=O)c3ccc(N4C[C@@H](C)N[C@@H](C)C4)cc3)n[nH]2)cc(OC)c1?
Potency [1]: 9.34 µM (active); Potency [2]: 5.9 µM (active)

For O=C(Nc1cc2cc[nH]c2cn1)c1ccccc1, which Potency [3] is on record?
The Potency was 6.31 µM (active).

What about the Potency [1] of the same molecule?
Its Potency is 12.9 µM (active).

What about the Potency [2] of the same molecule?
Its Potency is 9.16 µM (active).

And the activity [4]?
Its activity is -83.5%.

And the Potency [5]?
Its Potency is 19.2 µM (active).

What about the activity [6] of the same molecule?
Its activity is -77.9%.

And the activity [7]?
The activity was -83.3%.

With Cc1noc(-c2ccc(CSCCC(=O)O)cc2)c1NC(=O)OC(C)c1ccccc1Cl (stereo unspecified) as the molecule, how does the Potency [1] read?
The Potency was “inactive”.

Which Potency [1] does the source give for C[C@H]1[C@@H](OC(=O)CCC(=O)O)O[C@@H]2O[C@@]3(C)CC[C@@H]4[C@H](C)CC[C@@H]1[C@@]24OO3 here?
Its Potency is 1.86 µM (active).

What about the Potency [2] of the same molecule?
The Potency was 1.48 µM (active).

Which Potency [1] does the source give for FC(F)(F)c1ccc(Nc2nc3ccc(Oc4ccnc(-c5ncc(C(F)(F)F)[nH]5)c4)cc3[nH]2)cc1 here?
Its Potency is 14.8 µM (active).

And the Potency [2]?
The Potency was 23.5 µM (active).

With Oc1cc(-c2nc(-c3ccccc3)[nH]c2-c2ccncc2)ccc1Cl as the molecule, how does the Potency [1] read?
The Potency was 11.8 µM (active) and 18.3 µM (active).

What about the Potency [2] of the same molecule?
Its Potency is 13.2 µM (active) and 16.4 µM (active).

With CC1(C)O[C@@H]2C[C@H]3[C@@H]4CCC5=CC(=O)C=C[C@]5(C)[C@@H]4[C@@H](O)C[C@]3(C)[C@]2(C(=O)CO)O1 as the molecule, how does the Potency [1] read?
Its Potency is “inactive”.

Which Potency [1] does the source give for Oc1ccc([C@@H]2Oc3ccc(O)cc3[C@@H]3CCC[C@@H]32)cc1 here?
The Potency was 8.33 µM (active).

What about the Potency [2] of the same molecule?
Its Potency is 5.9 µM (active).

For CCOC(=O)C1=C(C)NC(=S)NC1c1cccc(O)c1 (stereo unspecified), which Potency [1] is on record?
The Potency was “inactive”.

For Nc1nc2c(c(=O)[nH]1)N(C=O)[C@H](CNc1ccc(C(=O)N[C@@H](CCC(=O)O)C(=O)O)cc1)CN2, which Potency [1] is on record?
The Potency was “inactive”.

With Cc1c2oc3c(C)ccc(C(=O)NC4C(=O)NC(C(C)C)C(=O)N5CCCC5C(=O)N(C)CC(=O)N(C)C(C(C)C)C(=O)OC4C)c3nc-2c(C(=O)NC2C(=O)NC(C(C)C)C(=O)N3CCCC3C(=O)N(C)CC(=O)N(C)C(C(C)C)C(=O)OC2C)c(N)c1=O (stereo unspecified) (I: TVP[Sar][NMeV] / II: TVP[Sar][NMeV]; ester I:1-I:C, II:1-II:C; linker I:N-II:N via Actinocin(9to1); configuration not given here) as the molecule, how does the Potency [1] read?
Its Potency is 0.0014 µM (active).

And the Potency [2]?
Its Potency is 0.0006 µM (active).

For Cc1cc(C(=O)NOCCO)c(Nc2ccc(I)cc2F)n(C)c1=O, which Potency [1] is on record?
The Potency was “inactive”.

With NC1=N[C@H]2[C@H](CS[C@H]2CCCCC(=O)O)N1 as the molecule, how does the Potency [1] read?
The Potency was “inactive”.

Which Potency [1] does the source give for COc1ccc2c(c1OC)C(=O)OC2[C@H]1c2c(cc3c(c2OC)OCO3)CCN1C (stereo partly specified) here?
Its Potency is 20.9 µM (active).

And the Potency [2]?
The Potency was 23.5 µM (active).

For Cc1ncc(-c2ccnc(Nc3ccc(S(C)(=O)=O)cc3)n2)n1C(C)C, which Potency [1] is on record?
The Potency was 1.45 µM (active) and 742 nM (active).

And the Potency [2]?
Its Potency is 916 nM (active) and 525 nM (active).

For O=C(Nc1ccc(Oc2ccnc3[nH]ccc23)c(F)c1)c1cccn(-c2ccc(F)cc2)c1=O, which Potency [1] is on record?
The Potency was 16.6 µM (active).
